Assay results published in PubChem BioAssay AID2289 (National Center for Advancing Translational Sciences (NCATS), 2010).
Among all 340,000 compounds or so, about 3,300 (0.97%) were called active. Not shown: some 9% with an inconclusive outcome. The call rests on the fitted dose curve; in most records, active means well fitted inhibition curve with a large enough effect; inconclusive means small, poorly fitted or top-dose-only effect, or effect the other way; inactive means flat fitted curve, though single readings scatter. The list shows a part of the results.

assay: qHTS Assay for Modulators of miRNAs and/or Inhibitors of miR-21; conditions: HeLa miR-21-FLuc reporter, luciferase luminescence, 48 h; actives lower the signal; further: nearly all actives have a fitted effect of over 55% in size
Outline: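 HeLa miR-21-FLuc reporter line, endogenous miR-21; 2000 cells/well in DMEM/10% FBS; compound titration up to ~40uM final, 48 h, 37 degree Celsius; luciferase detection reagent, 15 min lysis, CCD luminescence.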
Potency means the concentration at half of the fitted maximal effect.

Potency, active:
Cc1ccc(/C(N)=N/OC(=O)c2ccc3c(c2)OCO3)cc1 0.464 µM
COC(=O)c1ccc(NC(=S)Nc2ccccn2)cc1 2.07 µM
Brc1c(CSc2nc3ccccc3o2)nc2ncccn12 7.36 µM
Cc1cn2c(=O)cc(COC(=O)c3cccc(NC(=O)COc4ccccc4Cl)c3)nc2s1 0.329 µM
Cc1ccc(/C=N/NC(=S)N2CCOCC2)cc1 13.1 µM
Cc1c(/C=C/C(=O)c2cccs2)cnn1C 14.7 µM
c1cnc(SCCOc2cccc3ccccc23)nc1 3.29 µM
O=C(O)c1cccc(N/N=C/c2cccnc2)c1 2.93 µM
CSc1nc2ccc(NC(=O)c3ccco3)cc2s1 1.47 µM
Nc1cc(N)nc(SCCOc2ccccc2)n1 11.7 µM
C/C(=N\Nc1nncc2ccccc12)c1ccc(OCC(=O)N(C)C)cc1 4.65 µM
COc1ccc(C(=O)NCCSC2CCCCC2)cc1 7.36 µM
CC1CCCCN1C(=O)c1cc2c(=O)n3ccccc3nc2s1 (centres undefined) 16.5 µM
O=C(NC(=S)NC1CCCCCC1)c1cncc(Br)c1 9.27 µM
COc1ccc(Oc2nnc(C)c3ccccc23)cc1 4.14 µM
Cc1ccsc1C(=O)Nc1ccc(OCc2ccccc2)cc1 1.65 µM
O=C(/C=C/c1ccc(F)cc1)NC(=S)N1CCN(c2ccccn2)CC1 13.1 µM
O=C1N/C(=C\c2nc3ccccc3s2)c2ccccc21 0.0736 µM
CCCc1cc(C(=O)Nc2cc(Cl)ccc2O)no1 2.07 µM
Cc1ccc(NC(=S)c2ccccc2)cc1 4.14 µM
Cc1ccc(NC(=O)Nc2ccc3c(c2)OCO3)cc1F 0.736 µM
COc1ccccc1N1CCN(C(=O)c2nc(-c3ccc(C)cc3)n3c2CCCCC3)CC1 1.47 µM
Nc1nc(Nc2ccc(Cl)cc2Cl)nc(C(F)(F)F)n1 6.56 µM
O=S(=O)(Nc1cccc(-c2ccc(N3CCCCCC3)nn2)c1)c1cccc(F)c1 9.27 µM
CCn1c(SCC(=O)O)nnc1-c1ccccc1OC 3.29 µM
COc1ccccc1C(=O)N/N=C/c1ccc2c(c1)OCO2 3.29 µM
CCCc1cc(C(=O)Nc2cccc(Cl)c2C)no1 6.56 µM
CC(OC(=O)CNC(=O)c1ccccc1F)C(=O)Nc1nc(-c2ccccc2)cs1 (centres undefined) 4.65 µM
O=C(CCCn1c(=O)c2cccn2c2ccccc21)Nc1cccc(Cl)c1 2.93 µM
COc1ccc(-c2nnc3c4ccccc4c(C)nn23)cc1 8.26 µM
COc1ccc(NC(=S)Nc2ccccn2)cc1 2.93 µM
O=C(CCCn1c(=O)c2cccn2c2ccccc21)NCCc1ccc(Cl)cc1 1.47 µM
O=C(c1ccncc1)N1N=C(c2ccc(Cl)cc2)CC1c1ccccc1O (centres undefined) 6.56 µM
Cc1nc2ccccc2nc(C)c1=NOCc1ccc(C#N)cc1 11.7 µM
Cc1ccc(OCCSc2nc(N)cc(N)n2)cc1 4.65 µM
COC(=O)/C(=C/c1cccc([N+](=O)[O-])c1)NC(=O)c1ccc(OC)cc1 5.21 µM
Cc1ccc(Nc2ncnc(-n3cccc3)n2)cc1Cl 2.33 µM
CC1(C)CC(=O)c2cnc(N3CCc4ccccc43)nc2C1 1.85 µM
COc1ccc(OCCn2c(=O)sc3ccccc32)cc1 14.7 µM
Nc1ccc2oc(-c3ccccc3Cl)cc(=O)c2c1O 6.56 µM
COc1ccc(-c2nc(C#N)c(NC(C)C)o2)cc1 6.56 µM
COc1ccc(-c2noc(-c3cccc(OC)c3OC)n2)cc1OC 2.93 µM
COc1ccccc1-c1ccc(NC2CCCCC2)nn1 7.36 µM
Cc1nn(CC(=O)Nc2ccccc2C(F)(F)F)c(=O)c2cccn12 16.5 µM
Cc1ccc2c(c1)COc1c3ccc(C(=O)N4CCCCC4)cc3nn1-2 3.69 µM
c1ccc(Nc2nnc(-c3cccc4ccccc34)o2)cc1 1.85 µM
FC(F)(F)c1cc(Cl)c2nc(-c3ccccc3)cn2c1 0.369 µM
CCC(=O)Nc1nnc(/C=C/c2ccc(OC)cc2)s1 11.7 µM
COc1ccc(/C(C)=N/Nc2cccc(C(=O)O)c2)cc1OC 10.4 µM
O=c1oc2cc(O)ccc2cc1-c1ccccc1 13.1 µM
Brc1ccc(-c2nnc(Cc3ccccc3)o2)cc1 13.1 µM
Nc1nc(N2CCN(c3ccccn3)CC2)nc2ccccc12 6.56 µM
COC(=O)c1ccc(N=NNc2ccc(C(=O)OC)cc2)cc1 0.208 µM
N#Cc1ccccc1NC(=O)c1cccc(COc2ccc(Cl)cc2Cl)c1 1.65 µM
COc1ccc(-c2nnc(SCC(=O)c3cccs3)o2)c(OC)c1 6.56 µM
Cc1cccc(NC(=O)CCCc2ccccc2)c1 7.36 µM
CNc1oc(-c2ccc(Cl)cc2)nc1C#N 3.29 µM
O=C(Nc1cccnc1)c1cc(-c2cc(Cl)ccc2O)n[nH]1 2.33 µM
S=C(N=Nc1ccccc1)NNc1ccccc1 5.21 µM
OC[C@H]1O[C@@H](n2cnc3c(Nc4ccccc4)ncnc32)[C@H](O)[C@@H]1O 3.69 µM
COCCc1nn2c(=O)cc(COC(=O)c3ccccc3C)nc2s1 10.4 µM
Cc1ccccc1C(=O)OCc1cc(=O)n2nc(C(C)C)sc2n1 2.33 µM
Cc1cccc(OCCn2c(=O)sc3ccccc32)c1 5.21 µM
CNC(=O)/C(C#N)=C/c1ccc(-c2ccc(Cl)cc2)o1 4.14 µM
O=C(Nc1ccc(N=Nc2ccccc2)cc1)c1ccccc1Cl 1.04 µM
CCOC(=O)Cc1ccc2sc(-c3ccccc3)nc2c1 1.17 µM
COc1ccc(OCCN2C(=O)c3cccc(N)c3C2=O)cc1 14.7 µM
COc1ccc(COc2ccc3c(C)cc(=O)oc3c2)cc1 2.33 µM
O=S(=O)(Cc1cc(-c2ccccc2Cl)no1)c1ccccc1 5.21 µM
COc1ccc(C2=NN(c3ccc(C(=O)O)cc3)C(c3ccc(OC)c(OC)c3)C2)cc1 (centres undefined) 18.5 µM
CCCn1cnc2cc(NCc3ccc(Br)cc3)ccc21 7.36 µM
CC(C)(C)OC(=O)N/N=C\C=C\c1ccc2c(c1)OCO2 3.69 µM
CCOC(=O)c1c(C)[nH]c(N=Nc2ccc(OC)cc2)c1C 2.93 µM
COc1cc(/C=N/O)ccc1OCc1ccc([N+](=O)[O-])cc1 3.29 µM
CCOC(=O)c1csc(-c2sccc2Br)n1 0.521 µM
Cc1ccc2nc(-c3ccc(C)c(NC(=O)CSc4ccc(Cl)cc4)c3)oc2c1 2.07 µM
CC(=O)/C=C(\C)N=Nc1c(O)[nH]c2ccccc12 18.5 µM
Cc1ccc(CNC(=O)c2ccc(NC(=O)c3nsc4ccccc34)cc2)cc1 1.65 µM
CCCNC(=O)c1c(Cl)cnn1-c1ccc(C)cc1 4.14 µM
Cc1c(C(=O)OC(C)C)sc(N)c1C(=O)OC(C)C 6.56 µM
O=C1/C(=C/c2ccco2)CCc2ccccc21 18.5 µM
CCCOc1ccc(-c2csc(N)n2)cc1[N+](=O)[O-] 5.21 µM
O=C(Cc1cccs1)N/N=C/C=C/c1ccccc1[N+](=O)[O-] 6.56 µM
COc1cccc(/C(N)=N/OC(=O)Cc2ccccc2[N+](=O)[O-])c1 9.27 µM
C=CCn1c(SCC(=O)Nc2ccc(-c3nc4ccc(C)cc4s3)cc2)nnc1-c1ccccc1 1.17 µM
S=C(NCCc1ccccc1)NCCc1ccccc1 2.61 µM
NNc1ccc(Cl)c(C(=O)O)c1 6.56 µM
CCC(=O)Nc1ccc2c(c1)ncn2-c1ccc(OC)cc1 16.5 µM
CNc1oc(/C=C/c2ccccc2)nc1C#N 3.29 µM
O=C(Nc1ccc(F)cc1)/C(Cl)=C/c1ccccc1 1.31 µM
O=c1c(Br)c(N2CCCC2)cnn1-c1ccccc1 1.85 µM
COc1cc2ccccc2cc1C(=O)Nc1ccccc1Cl 1.85 µM
Oc1ccc(NC(=S)N=Nc2c(O)[nH]c3ccccc23)cc1 11.7 µM
O=C(N/N=C1\CCc2ccccc21)c1ccccc1Cl 1.85 µM
Brc1ccccc1OCCCn1cnc2ccccc21 1.85 µM
COc1ccc(-n2cc(CN(C)CCO)c(-c3cccc(F)c3)n2)cc1 0.414 µM
O=C(NNc1ncnc2ccccc12)c1cccc(Cl)c1 0.927 µM
Cc1c(C)n(CCc2ccccc2)c2ncnc(NCCO)c12 4.14 µM
CCOc1ccc(CNC(=O)c2ccc(NC(=O)c3nsc4ccccc34)cc2)cc1 1.85 µM
Cc1cccc(CCNC(=O)c2ccc3c(c2)nc2n3CCOC2)c1 3.29 µM
Cc1ccc(NC(=O)CC2CCCC2)c(Br)c1 14.7 µM
CC(C)c1ccc(CNc2n[nH]c(-c3ccco3)n2)cc1 2.07 µM
O=C(COc1ccc(F)cc1Br)NCc1ccccn1 14.7 µM
Cc1cc(C(=O)CSc2ccccc2)cc(C)c1O 9.27 µM
O=C(NC1CCCC1)c1cc(-c2cccs2)on1 2.33 µM
Cc1ccc2nc(-c3ccc(Cl)c(NC(=O)c4ccc5c(c4)OCCO5)c3)oc2c1 7.36 µM
C=CCn1c(SCC(=O)Nc2ccc(-c3nc4ccc(C)cc4s3)cc2)nnc1-c1ccncc1 8.26 µM
CCNc1nc(NCC)nc(N/N=C/c2ccc(O)c(O)c2)n1 18.5 µM
CC(=O)c1cccc(OCc2cc(C(=O)N(C)CCC3CCOCC3)no2)c1 16.5 µM
